Most compounds without a hit are left out; they make up all but 3.5% or so of the library.
TEAD-YAP block = TEAD-YAP interaction inhibition, primary screen, TEAD-YAP interaction inhibitor project, luminescence, HEK-TIYL cells; TEAD-Gal4/YAP UAS-luciferase luminescence; inhibition, % at 9.12 µM; 640,000 compounds, 1.4% hits; AID 1259422, 2018; in the data active = inhibition above about 32%
FBW7 act = FBW7 E3 ligase activators, primary screen, biochemical, AlphaScreen, human. F-box/WD repeat-containing protein 7 (Homo sapiens), Q969H0. AlphaScreen FBW7–phospho-cyclin E peptide binding, activator screen. normalized activity (activation), % at 26.1 µM. 650,000 compounds, 0.13% hits. AID 1259310, 2017; in the data active = normalized activity above about 1.9%;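 note: purified mutant Fbw7 with reduced substrate affinity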
MITF primary = MITF inhibitors, primary screen, biochemical, AlphaScreen, human. inhibition, % at 2.6 µM. 650,000 compounds, 0.91% hits. AlphaScreen MITF homodimerization, bead proximity signal. Microphthalmia-associated transcription factor (Homo sapiens), O75030; in the data active = inhibition above about 50%
GPR151 activ = activators of human GPR151, primary screen, cell-based, PathHunter beta-arrestin, luminescence | G-protein coupled receptor 151 (Homo sapiens), Q8TDV0 | PathHunter beta-arrestin GPR151 cells | activation, % at 11.2 µM | 650,000 compounds, 1% hits; in the data active = activation above about 4.9%
Target sequence (Q8TDV0 whole entry, looked up): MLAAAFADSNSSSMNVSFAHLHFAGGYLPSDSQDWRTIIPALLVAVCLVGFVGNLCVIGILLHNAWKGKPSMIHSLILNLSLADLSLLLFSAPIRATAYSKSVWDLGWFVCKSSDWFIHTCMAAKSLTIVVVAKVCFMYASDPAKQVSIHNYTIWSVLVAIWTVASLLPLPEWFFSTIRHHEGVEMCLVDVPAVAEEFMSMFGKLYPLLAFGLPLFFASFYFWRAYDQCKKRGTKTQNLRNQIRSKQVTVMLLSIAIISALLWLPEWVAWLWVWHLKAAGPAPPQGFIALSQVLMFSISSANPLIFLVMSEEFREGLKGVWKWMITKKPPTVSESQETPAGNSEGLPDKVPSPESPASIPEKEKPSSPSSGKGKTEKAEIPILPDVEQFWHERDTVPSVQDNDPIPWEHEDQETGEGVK
Each line names hits and unclear results; the compound was inactive in the other large screens.

CCOc1ccc(-n2c(-c3ccccc3)n[nH]c2=S)cc1	none
CCOC(=O)C1CCN(C(=O)c2c[nH]c3ccc(S(=O)(=O)N(CC)c4cccc(C)c4)cc3c2=O)CC1	none
CS(=O)(=O)N(CC(=O)NC1CC2CCC1C2)c1cc(Cl)c(Cl)cc1Cl (stereo not given)	none
CCC(=O)NCCc1c[nH]c2ccc(OC)cc12	none
Cc1cc(/C=C2\C(=O)NC(=O)N(c3cccc(F)c3)C2=O)c(C)n1C	MITF primary 55.0
COc1ccccc1-c1nnc(Nc2nc3c(OC)cccc3s2)o1	TEAD-YAP block 53
CC(C)(O)C(=O)/C=C/c1cccc([N+](=O)[O-])c1	TEAD-YAP block 48
Fc1ccccc1Nc1nc(N2CCOCC2)c2ccccc2n1	none
CC(CNC(=O)c1ccc(N(Cc2ccccc2)S(C)(=O)=O)cc1)NC(=O)c1ccc(N(Cc2ccccc2)S(C)(=O)=O)cc1 (stereo not given)	none
O=c1/c(=C\c2ccc3c(c2)OCO3)sc2nc3ccccc3n12	TEAD-YAP block 37.7
COc1cc(CN2CCC(N3CCCCC3)CC2)cc(OC)c1OC	none
COc1c(-c2ccncc2)ccc2[nH]c(C3COc4ccccc4C3)nc12 (stereo not given)	none
c1cn(-c2ccc(Nc3nc(Nc4ccc(N5CCOCC5)cc4)c4[nH]cnc4n3)cc2)cn1	TEAD-YAP block 51
O=C(N/N=C/c1cccc([N+](=O)[O-])c1O)c1cccc([N+](=O)[O-])c1	MITF primary 53
CCOC(=O)COc1ccc(/C=C/[N+](=O)[O-])cc1OC	none
O=[N+]([O-])c1ccc(OS(=O)(=O)c2ccc3ccccc3c2)c2ncccc12	TEAD-YAP block 48.2
Cc1nc(N2CCCc3ccccc32)c2cc(C)sc2n1	TEAD-YAP block 46
N#Cc1ccc(/C=N/N2C(=O)C3C(C2=O)C2C=CC3C23CC3)c([N+](=O)[O-])c1 (stereo not given)	none
Cn1c(Nc2nccc(Nc3ccc(N4CCOCC4)cc3)n2)nc2ccccc21	TEAD-YAP block 54
Cc1ccc(C2=N/C(=C\c3ccccc3OC(=O)c3ccc(Cl)cc3)C(=O)O2)cc1	TEAD-YAP block 44.7
CCC(C)c1ccccc1OCCN1CCNCC1 (stereo not given)	none
Cc1c(C(=O)N2CCC(Cc3ccccc3)CC2)sc2ncnc(N3CCc4ccccc4C3)c12	none
Cc1ccc(C(C)C(=O)N2CCC3(CC2)NC(=O)c2ccccc2O3)cc1 (stereo not given)	none
Cc1cc(NCCCN2CCCC2=O)nc(N2CCOCC2)n1	FBW7 act 7.4
O=C(CNc1ccc(N2CCCC2=O)cc1)c1ccc(Cl)cc1	none
O=[N+]([O-])c1ccccc1CN1CCC(N2CCN(c3ccccc3F)CC2)CC1	none
C=CCn1c(SCc2cccc(C)c2)nc2c1c(=O)[nH]c(=O)n2C	TEAD-YAP block 45
CC(C)N(CCNc1nc(Nc2ccc(-n3ccnc3)cc2)nc2c1ncn2-c1ccccc1)C(C)C	TEAD-YAP block 34
CCOc1ccc(/C=C2/N=C(c3cc([N+](=O)[O-])ccc3OC)OC2=O)cc1	none
Cc1ccc(S(=O)(=O)n2nc(C(F)(F)F)c3cnccc32)cc1	none
O=C(N/N=C/c1cc(Cl)cc(Br)c1O)c1ccncc1	TEAD-YAP block 47, MITF primary 98
COc1ccc2cc(-c3nc4ccccc4[nH]3)c(=Nc3ccc(F)cc3)oc2c1	TEAD-YAP block 76
COc1ccc(/C=C/c2ccccc2F)cc1	none (no result: TEAD-YAP block, FBW7 act)
c1cc(Nc2nc(Nc3ccc4c(c3)OCO4)c3[nH]cnc3n2)ncn1	FBW7 act 26.9
CCOc1ccc(/C=N/NC(=O)/C(=C/c2ccccc2O)NC(=O)c2ccccc2)cc1	TEAD-YAP block 88
Cc1ccc(C(=O)/C=C\Nc2ccccc2[N+](=O)[O-])cc1	none
COc1cc(-c2nc(Nc3ccc(C)c(Cl)c3)c3ccccc3n2)cc(OC)c1OC	TEAD-YAP block 51.7
COc1ccc(NC(=O)CSc2nc3c(sc(=S)n3-c3ccc(C)cc3C)c(=O)n2-c2ccccc2)c(OC)c1	none
Cc1ccc(S(=O)(=O)N2CCN(c3ccc([N+](=O)[O-])c(NCCc4ccccc4)c3)CC2)cc1	none
Cc1cc(NCCOc2ccccc2)nc(Nc2ccc(-n3ccnc3)cc2)n1	TEAD-YAP block 40
CCN(CC)C(=O)Nc1ccc2nc(-c3ccco3)c(-c3ccco3)nc2c1	MITF primary 73
COc1ccc(CCNC(=O)c2csc(Nc3ccnn3C)n2)cc1	none
COc1ccc(N2CCn3c(SCc4cccc(Cl)c4)nnc32)cc1	none

Assay outcomes as filed in PubChem.
